Assay results: PubChem BioAssay (Tox21)
Records with an inconclusive call do not appear. Activity calls are given as the source filed them. Unless noted, calls follow the shape of the dose curve; as a rule, active = well fitted curve in the direction sought with a large enough effect in the repeat runs; inconclusive = weak or mixed curves; inactive = no such curve, though single readings can be large; an effect the other way counts as inactive or inconclusive.

Key:
[1] = qHTS assay to identify small molecule agonists of the NFkB signaling pathway - cell viability counter screen (AID 1159515; calls by dose curve; also: series mostly up to about 61 µM; % is scaled to controls: 0 for no effect and ±100 for the full control effect; nearly all actives have a fitted effect of over 55% in size)
Procedure, shortened: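 Using the same wells as the NFkB reporter read, ME-180 NFkB-bla cells given compounds for 5 hr were assessed for viability via CellTiter-Glo, with luminescence taken after a 30 min room-temperature incubation.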

[2] = qHTS assay to identify small molecule agonists of the endoplasmic reticulum stress response signaling pathway (AID 1159516; active = well fitted activation curve with a large enough effect in the signal ratio in the repeat runs, not every such curve was filed as active; the % refers to the signal ratio; also: potency is read from the fitted curve at half-maximal effect; as to activation: % is scaled to controls: 0 for no effect and ±100 for the full control effect)
Procedure, shortened: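 An ESRE-bla HeLa cell assay: compounds were pin-transferred from DMSO onto overnight-plated cells and left 5 hr at 37 C. Substrate was then loaded for 2 hr at room temperature before reading fluorescence at 460 nm and 530 nm.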

[3] = qHTS assay to identify small molecule agonists of the endoplasmic reticulum stress response signaling pathway - cell viability counter screen (AID 1159517; calls by dose curve;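 also: HeLa cells carrying an ER stress response element beta-lactamase reporter; series mostly up to about 61 µM; % is scaled to controls: 0 for no effect and ±100 for the full control effect; nearly all actives have a fitted effect of over 50% in size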)
Procedure, shortened: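 Cells, HeLa ESRE-bla; density, 1,500/well; dosing, 5 hr at 37 C, 5% CO2; readout, CellTiter-Glo luminescence after 30 min RT.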

[4] = qHTS assay to identify small molecule antagonists of the retinoid-related orphan receptor gamma (ROR-gamma) signaling pathway - cell viability counter screen (AID 1159520); also: nearly all actives have a fitted effect of over 50% in size; also: potency is read from the fitted curve at half-maximal effect; as to activity, negative = cytotoxicity: % is scaled to controls: 0 for no effect and ±100 for the full control effect
Procedure, shortened: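 Cytotoxicity was read from cellular ATP (CellTiter-Glo luminescence) after 16 hr at 37 C with 1 uM doxycycline induction. The inducer was added 2 hr after compound transfer to Tet-on ROR gamma CHO cells.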

[5] = target: Nuclear receptor ROR-gamma (Homo sapiens) (UniProt P51449); experiment: qHTS assay to identify small molecule antagonists of the retinoid-related orphan receptor gamma (ROR-gamma) signaling pathway (AID 1159521; also: nearly all actives have a fitted effect of over 50% in size; also: potency is read from the fitted curve at half-maximal effect;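 as to activity change, negative = inhibition: CHO cells with doxycycline inducible ROR-gamma driving an RORE luciferase reporter; top concentration of the series differs between compounds; % is scaled to controls: 0 for no effect and ±100 for the full control effect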)
Procedure, shortened: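 Tet-on ROR-gamma CHO cells with ROR response element-luciferase reporter; compounds added 2 hr before 1 uM doxycycline induction, then 16 hr at 37 C. Antagonism scored as decreased ONE-Glo luminescence.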

[6] = qHTS assay to identify small molecule agonists of the AP-1 signaling pathway - cell viability counter screen (AID 1159525; calls by dose curve; also: nearly all actives have a fitted effect of over 55% in size)
Procedure, shortened: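 Luminescent ATP readout (Cell Titer Glo, 30 min RT), normalised to DMSO and tetra n-octyl ammonium bromide controls. Cells were ME-180 AP-1-bla in 0.5% dialyzed FBS Opti-MEM, with a 5 h, 37 °C compound exposure.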

[7] = qHTS assay to identify small molecule antagonists of the retinoic acid receptor (RAR) signaling pathway (AID 1159552; also: nearly all actives have a fitted effect of over 50% in size; also: potency is read from the fitted curve at half-maximal effect)
Procedure, shortened: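 Retinol signaling pathway inhibitors screened in C3RL4 RARE-luciferase reporter cells seeded overnight at 37 C, then compounds added with 1 uM (final) retinol as pathway substrate. After 6 hr at 37 C, luciferase luminescence read after 30 min at room temperature.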

[8] = qHTS assay to identify small molecule agonists of the retinoic acid receptor (RAR) signaling pathway (AID 1159553); also: % is scaled to controls: 0 for no effect and ±100 for the full control effect
Procedure, shortened: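 Reporter readout comes from luciferase under RARE control in C3RL4 cells; compound exposure lasts 6 hr at 37 C in 5% CO2, and luminescence is recorded following a 30 min room-temperature incubation with reagent.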

[9] = qHTS assay to identify small molecule antagonists of the estrogen related receptor (ERR) signaling pathway from Tox21 library - cell viability counter screen (AID 1224834); also: nearly all actives have a fitted effect of over 30% in size; also: potency is read from the fitted curve at half-maximal effect
Procedure, shortened: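 After 17.5 h of compound exposure at 37 C, ERR cells are incubated with CellTiter-Fluor for 30 min and fluorescence intensity serves as the viability measure.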

[10] = target: Luciferin 4-monooxygenase (Photinus pyralis) (UniProt P08659); experiment: qHTS assay to identify small molecule inhibitors of firefly luciferase (AID 1224835); also: series mostly up to about 120 µM; % is scaled to controls: 0 for no effect and ±100 for the full control effect; nearly all actives have a fitted effect of over 25% in size
Luciferin 4-monooxygenase (Photinus pyralis), sequence (P08659 whole entry, looked up): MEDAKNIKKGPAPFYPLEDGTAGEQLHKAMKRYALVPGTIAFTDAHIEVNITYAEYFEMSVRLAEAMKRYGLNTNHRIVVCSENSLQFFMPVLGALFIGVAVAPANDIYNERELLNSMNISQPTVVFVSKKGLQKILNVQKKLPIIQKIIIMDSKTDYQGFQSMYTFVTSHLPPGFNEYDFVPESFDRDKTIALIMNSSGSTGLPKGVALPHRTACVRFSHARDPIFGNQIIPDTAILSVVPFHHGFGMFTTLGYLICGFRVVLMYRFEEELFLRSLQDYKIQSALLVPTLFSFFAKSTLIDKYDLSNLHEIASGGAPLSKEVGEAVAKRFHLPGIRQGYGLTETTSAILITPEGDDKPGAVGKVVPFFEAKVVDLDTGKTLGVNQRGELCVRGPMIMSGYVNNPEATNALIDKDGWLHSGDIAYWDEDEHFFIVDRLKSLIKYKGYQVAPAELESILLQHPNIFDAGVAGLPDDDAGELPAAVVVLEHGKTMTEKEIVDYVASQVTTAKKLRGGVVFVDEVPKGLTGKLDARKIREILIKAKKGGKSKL
Procedure, shortened: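 Inhibition of purified Photinus luciferase is measured by luminescence. Substrate levels (D-luciferin, ATP) sit at their KM values. Each compound is tested in a concentration series.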

[11] = qHTS assay to identify small molecule agonists of the constitutive androstane receptor (CAR) signaling pathway - cell viability counter screen (AID 1224836); also: series mostly up to about 92 µM; % is scaled to controls: 0 for no effect and ±100 for the full control effect; nearly all actives have a fitted effect of over 45% in size
Procedure, shortened: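 HepG2 cells stably carrying hCAR and a CYP2B6-2.2kb reporter; 15-concentration compounds plus PK11195 (final 0.75 uM), 23 hr at 37 C/5% CO2. Viability read by CellTiter-Fluor fluorescence.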

[12] = target: Retinoic acid receptor RXR-alpha (Homo sapiens) (UniProt P19793); experiment: qHTS assay to identify small molecule agonists of the RXR signaling pathway (AID 1159527; calls by dose curve; also: % is scaled to controls: 0 for no effect and ±100 for the full control effect; nearly all actives have a fitted effect of over 35% in size)
Retinoic acid receptor RXR-alpha (Homo sapiens), sequence (P19793 whole entry, looked up): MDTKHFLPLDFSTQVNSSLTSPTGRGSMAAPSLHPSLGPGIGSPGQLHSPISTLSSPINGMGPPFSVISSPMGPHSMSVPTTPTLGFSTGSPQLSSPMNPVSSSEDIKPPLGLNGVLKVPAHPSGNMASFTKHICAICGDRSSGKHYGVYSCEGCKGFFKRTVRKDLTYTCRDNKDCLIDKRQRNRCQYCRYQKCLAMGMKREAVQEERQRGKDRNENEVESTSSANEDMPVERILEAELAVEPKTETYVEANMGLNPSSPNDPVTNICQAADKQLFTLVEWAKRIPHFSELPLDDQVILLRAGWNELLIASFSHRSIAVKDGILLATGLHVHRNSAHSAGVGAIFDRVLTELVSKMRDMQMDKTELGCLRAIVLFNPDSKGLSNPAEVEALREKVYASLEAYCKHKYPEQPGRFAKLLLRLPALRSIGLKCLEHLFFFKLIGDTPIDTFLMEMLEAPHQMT
Procedure, shortened: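 GeneBLAzer RXR-alpha-UAS-bla HEK 293T cells in 2% charcoal-stripped FBS medium were exposed to compounds for 16 hr at 37 C in agonist mode. Beta-lactamase reporter read as 460/530 nm FRET ratio after 2 hr substrate loading.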

[13] = qHTS assay to identify small molecule antagonists of the retinoid acid receptor (RAR) signaling pathway - cell viability counter screen (AID 1159551); also: % is scaled to controls: 0 for no effect and ±100 for the full control effect; nearly all actives have a fitted effect of over 35% in size
Procedure, shortened: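 Retinol-stimulated (1 uM final) C3RL4 cells, compound 6 h, 37 C; readout CellTiter-Glo luminescence (ATP) after 30 min RT incubation.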

[14] = qHTS assay to identify small molecule agonists of the RXR signaling pathway - cell viability counter screen (AID 1159529)
Procedure, shortened: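 RXR-alpha-UAS-bla HEK 293T cells in medium with 2% charcoal-stripped FBS were pre-incubated 5 hr, then compound-treated 16 hr at 37 C. Viability was read by CellTiter-Glo luminescence in the same wells as the beta-lactamase assay, with tetraoctyl ammonium bromide as positive control.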

CC(Cc1cccc(C(F)(F)F)c1)NCCOC(=O)c1ccccc1 (centres undefined)
inactive: Potency [1] | Potency [2] | outcome [3] | Potency [4] | Potency [5] | Potency [6] | Potency [7] | Potency [8] | Potency [9] | Potency [10] | Potency [11]

CCc1nn(C2CCCCC2)c2cc(C3(C#N)CCC(C(=O)O)CC3)ccc12 (centres undefined)
inactive: Potency [1] | outcome [3] | Potency [4] | Potency [6] | Potency [12] | Potency [13] | Potency [8] | Potency [10]
active: Potency [2] 1.55 µM | Potency [5] 27.3 µM

CC(C)(C)C1CCCCC1O (centres undefined)
inactive: Potency [1] | Potency [2] | outcome [3] | Potency [4] | Potency [5] | Potency [6] | Potency [12] | Potency [13] | Potency [7] | Potency [8] | Potency [9] | Potency [10] | Potency [11]

CCCCCCCCCO
inactive: Potency [1] | Potency [2] | outcome [3] | Potency [4] | Potency [5] | Potency [6] | Potency [14] | Potency [13] | Potency [7] | Potency [8] | Potency [9] | Potency [10] | Potency [11]

Cc1occc1S
inactive: Potency [1] | Potency [2] | outcome [3] | Potency [4] | Potency [5] | Potency [6] | Potency [13] | Potency [8] | Potency [9] | Potency [10]

C=CC(=O)OCC(C)OCC(C)OCC(C)OC(=O)C=C (centres undefined)
active: Potency [4] 21.7 µM | Potency [5] 30.6 µM | Potency [7] 61.1 µM | Potency [9] 61.1 µM
inactive: Potency [1] | Potency [2] | outcome [3] | Potency [6] | Potency [14] | Potency [10]

O=C(O)Cc1cc(I)c(Oc2ccc(O)c(I)c2)c(I)c1
inactive: Potency [1] | Potency [2] | outcome [3] | Potency [4] | Potency [5] | Potency [6] | Potency [14] | Potency [13] | Potency [7] | Potency [8] | Potency [11]

NC[C@H]1O[C@H](O[C@H]2[C@H](O)[C@@H](O[C@H]3O[C@H](CO)[C@@H](O)[C@H](N)[C@H]3O)[C@H](N)C[C@@H]2N)[C@H](O)[C@@H](O)[C@@H]1O
inactive: activity, negative = cytotoxic [1] -4.89% [at 6.95 µM] | activation [2] -2.16% [at 6.95 µM] | activity change, negative = cytotoxicity [3] -9.96% [at 6.95 µM] | activity, negative = cytotoxicity [4] 1.78% [at 8.39 µM] | activity change, negative = inhibition [5] -16.2% [at 8.39 µM] | viability change, negative = cytotoxic [6] -4.71% [at 6.97 µM] | activation [12] 3.4% [at 6.98 µM] | activity change, negative = cytotoxicity [13] -0.107% [at 8.39 µM] | viability change, negative = cytotoxic [9] -5.48% [at 8.39 µM] | activity change, negative = inhibition [10] 8.02% [at 10.5 µM] | viability change, negative = cytotoxic [11] -3.02% [at 8.39 µM]

CCCOc1ccc2nc(NC(=O)OC)[nH]c2c1
inactive: Potency [1] | Potency [2] | outcome [3] | Potency [4] | Potency [5] | Potency [6] | Potency [7] | Potency [8] | Potency [10] | Potency [11]
